From PubChem
Only some compounds are listed: those with a hit (about 2.9% of all), similar ones and a draw of the others.
SMARCA2 act: increases SMARCA2 function in MMTV reporter cells | MG213 cells, MMTV-luciferase reporter, dexamethasone, overnight | activation, % at 9.1 µM | 370,000 tested, 1% active | AID 652017; in the data active means activation above about 7.8%
proKLK7 act: proKLK7 (human) activation, primary screen. P49862. purified proKLK7, EDANS-DABCYL substrate fluorescence; 100% is mature enzyme control, 0% vehicle. activation, % at 7 µM. 370,000 tested, 0.9% active. AID 652039;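 active means activation above the mean of all tested compounds plus 3 SD, computed per campaign excluding outliers beyond control limits, cut at about 13% in these data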
Target sequence (P49862 whole entry, looked up): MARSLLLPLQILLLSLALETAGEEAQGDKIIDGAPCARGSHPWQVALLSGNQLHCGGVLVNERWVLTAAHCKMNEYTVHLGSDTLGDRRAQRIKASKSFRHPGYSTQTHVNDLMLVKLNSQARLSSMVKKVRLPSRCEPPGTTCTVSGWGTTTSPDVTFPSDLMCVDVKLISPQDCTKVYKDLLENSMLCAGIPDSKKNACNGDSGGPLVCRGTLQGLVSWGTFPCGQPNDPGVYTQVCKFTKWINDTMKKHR
GAA850 FXN act: activators of GAA850 frataxin (FXN) promoter; HEK293 lucGAA850 FXN promoter luciferase reporter, 24 h; percent of 10 µM SAHA response; 360,000 tested, 0.56% active; activation, % at 6 µM; AID 540364;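 active means activation above the average of all compounds screened plus 3 SD, cutoff fixed separately per campaign, cut at about 7.5% in these data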
FAS TE block: blocks the thioesterase domain of human fatty acid synthase; inhibition, % at 15 µM; P49327; 360,000 tested, 0.67% active; AID 602261; recombinant FAS-TE, OMFH fluorogenic substrate, fluorescence endpoint;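 active means compounds whose normalised, plate-corrected inhibition of enzyme fluorescence in the single-dose primary screen is 50% or more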
GAA30 counter: counter-screen for GAA850 frataxin promoter activators: GAA30 promoter activation | activation, % at 6 µM | shares compounds with GAA850 FXN act | AID 588350 | 1,900 tested, 66% active | HEK293 lucGAA30 FXN promoter luciferase, 24 h; DMSO = 0%, 5 µM ipriflavone = 100%;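 active means mean activation above the mean of solvent-only control wells plus 3 SD, cut at about 22% in these data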;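 further: counterscreen of GAA850 promoter hits where activity marks nonselective or luminescence artifacts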
FXN GAA850 conf: GAA850 FXN promoter activation confirmation. shares compounds with GAA850 FXN act. HEK293 lucGAA850 FXN promoter luciferase reporter, 24 h; 100% = activation by SAHA. activation, % at 6 µM. 1,900 tested, 86% active. AID 588351;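 active means mean activation above a set limit taken from the primary screen, cut at about 8% in these data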
Each line names hits and unclear results; the compound was inactive in the other large screens (follow-up assays come after a bar, where shown).

CCN(CC)S(=O)(=O)c1cc(NC(=O)C2Cc3ccccc3C(=O)O2)ccc1C (stereo unspecified)	none
CCN(CC)S(=O)(=O)c1cc(NS(=O)(=O)c2ccccc2)ccc1C	none
COc1ccc([C@@H]2[C@@H]3C(=O)N(C(C)(C)C)C(=O)[C@@H]3[C@]3(C)C(=O)N(c4ccc(C)cc4)C(=O)N23)cc1	none
Cc1cccc2nc(COc3ccc4ccccc4c3Br)cn12	GAA850 FXN act 12 | GAA30 counter 134 | FXN GAA850 conf 48
CN(Cc1ccc(F)cc1)C(=O)c1sccc1-c1ccccc1	none
COc1ccc(Nc2nc3c(C)cccc3cc2C#N)cc1	none
N#CCCn1cc(C(=O)Nc2ccc(C(=O)O)cc2)c(-c2cccs2)n1	none
CCCCOc1ccc(C(=O)NCC2(c3ccc(OC)cc3)CCOCC2)cc1	GAA850 FXN act 16.2 | GAA30 counter inactive | FXN GAA850 conf inactive
CC(=O)c1ccc2c3c(cccc13)C(=O)N(CCc1ccccc1)C2=O	GAA850 FXN act 7.8 | GAA30 counter 112 | FXN GAA850 conf 45
COC(=O)c1ccccc1NS(=O)(=O)c1ccc2c(c1)oc(=O)n2C	none
COc1ccc(NC(=O)C2C(=O)NC3(C)CC2c2ccccc2O3)cc1 (stereo unspecified)	GAA850 FXN act 12.9 | GAA30 counter inactive | FXN GAA850 conf inactive
O=C(CCc1ccccn1)N1CCCC(Nc2cccc(F)c2)C1 (stereo unspecified)	none
CN(C)c1ccc(O)c2c1CC1CC3[C@@H](N(C)C)C(=O)C(C(N)=O)=C(O)[C@]3(O)C(=O)C1=C2O (stereo partly specified)	GAA850 FXN act 15 | GAA30 counter 29 | FXN GAA850 conf 10
CCN(C[C@H]1N[C@@](CC)(C(=O)OC)[C@H]2C(=O)N(Cc3ccccc3)C(=O)[C@@H]12)S(=O)(=O)c1ccc(OC)cc1	GAA850 FXN act 11 | GAA30 counter inactive | FXN GAA850 conf 9.0
Cc1ccccc1NC(=O)CCS(=O)(=O)c1cccc2nonc12	none
Fc1ccc(-n2cc(-c3ccccc3)c3c(=S)nc[nH]c32)cc1	GAA850 FXN act 8.5 | GAA30 counter inactive | FXN GAA850 conf 13.5
CCN(Cc1cccs1)C(=O)c1cccc(S(=O)(=O)N2CCN(C)CC2)c1	none
O=Nc1c(-c2ccccc2)n(O)[n+]([O-])c1-c1ccccc1	GAA850 FXN act 8.9 | GAA30 counter 75 | FXN GAA850 conf 36
Cc1ccc2oc(-c3ccc(C)c(NC(=S)NC(=O)c4cccs4)c3)nc2c1	GAA850 FXN act 8.6 | GAA30 counter 96 | FXN GAA850 conf 19
O=C1C2C(C(=O)N1c1ccc3c(c1)OCO3)C1C=CC2C12CC2 (stereo unspecified)	none
CCCCCCCNC(=O)COc1ccc2c(c1)C(=O)CC(C)(C)O2	none
O=C(CCCN1C(=O)c2ccccc2C1=O)Nc1c(C(=O)C2CC2)oc2ccccc12	GAA850 FXN act 17.3 | GAA30 counter 27.8 | FXN GAA850 conf 8.6
Cc1c(C(=O)N2CCc3ccccc32)oc2c1C(=O)CC(C)(C)C2	GAA850 FXN act 11 | GAA30 counter 113 | FXN GAA850 conf 40
Oc1ccc(/C=N/N=C/c2ccc(O)c(O)c2)cc1O	GAA850 FXN act 8.2 | GAA30 counter 32.7 | FXN GAA850 conf 16.1
Cc1cc2c(cc1C)N(CC(=O)N1CCCC1)C(=O)CC(c1ccccc1)=N2	GAA850 FXN act 7.8 | GAA30 counter 78 | FXN GAA850 conf 22
CCc1ccc([C@H]2[C@@H]3C(=O)C[C@@H]4C(=O)N(CC)C(=O)[C@@H]4[C@@H]3CN2S(=O)(=O)c2ccc(C)cc2)cc1	none (no result: GAA850 FXN act)
Cc1ccc2oc(=O)n(CC(=O)c3ccc(F)cc3)c2c1	none
CCc1ccc(OCC(=O)NNC(=O)c2cc(S(=O)(=O)N3CCOCC3)ccc2N2CCCC2)cc1	none
COC(=O)c1sc2ccccc2c1NC(=O)c1ccc(S(=O)(=O)N2CCC(C)CC2)cc1	none
CCN(C[C@H]1N[C@@](C)(C(=O)OC)[C@H]2C(=O)N(Cc3ccccc3)C(=O)[C@@H]12)C(=O)Nc1ccc(OC)cc1	GAA850 FXN act 9.4 | GAA30 counter 27.1 | FXN GAA850 conf 9.3
O=C1C(=O)N(Cc2cccnc2)C(c2cccc(O)c2)/C1=C(\O)c1ccc2c(c1)OCCO2 (stereo unspecified)	none
COc1ccc(CN2CCC2(C)C(=O)Nc2cccc(NS(C)(=O)=O)c2)c2ccccc12 (stereo unspecified)	GAA850 FXN act 16.8 | GAA30 counter inactive | FXN GAA850 conf 18.7
CN1CCN(Cc2cc(=O)oc3cc4c(cc23)CCC4)CC1	none
Cc1nc2cc(C(F)(F)F)ccc2n1C1CCN(C(=O)N2CCOCC2)CC1	none
CSc1ncnc2c1ncn2CCCN[C@H](C)c1cccc2ccccc12	GAA850 FXN act 9.6 | GAA30 counter inactive | FXN GAA850 conf 9.8
CC(C)(C)n1nnnc1C(c1cccnc1)N(Cc1ccccc1)Cc1ccco1 (stereo unspecified)	GAA850 FXN act 7.9 | GAA30 counter inactive | FXN GAA850 conf 9.0
CCn1c(SCC(=O)NCCc2ccc(OC)c(OC)c2)nc2c([nH]c3ccccc32)c1=O	GAA850 FXN act 14.1 | GAA30 counter 26.2 | FXN GAA850 conf 8.2
CC(=O)Oc1ccccc1C(=O)C=Cc1cccc([N+](=O)[O-])c1	GAA850 FXN act 17 | GAA30 counter inactive | FXN GAA850 conf 22
Cn1ccnc1C(O)c1ccc(OCc2ccccc2)cc1 (stereo unspecified)	GAA850 FXN act 7.7 | GAA30 counter 58 | FXN GAA850 conf 18
CC(=O)N1CCc2cc([N+](=O)[O-])ccc21	none
COc1ccc(OCCN2C(=O)c3ccccc3C2=O)cc1	none
Cc1cnc(N=Nc2ccccc2)[nH]1	GAA850 FXN act 7.7 | GAA30 counter 100.5 | FXN GAA850 conf 27.9
Cc1cccc(CCNC(=O)c2cccc(NC3=NC4CS(=O)(=O)CC4S3)c2)c1 (stereo unspecified)	GAA850 FXN act 16 | GAA30 counter inactive | FXN GAA850 conf inactive
CC(=O)Nc1ccc2c(c1)Cc1c-2cc(Br)c(N)c1Br	GAA850 FXN act 7.6 | GAA30 counter 62.9 | FXN GAA850 conf 28.5
CN1CCN(Cc2c(O)ccc3c(=O)c(Oc4ccccc4Cl)c(C(F)(F)F)oc23)CC1	none
CCCn1c(/C=C/c2ccco2)nc2ccccc21	none
c1cnc(SCCOc2ccc3c(c2)CCC3)nc1	GAA850 FXN act 8.2 | GAA30 counter 101 | FXN GAA850 conf 38
O=C(NC(=S)Nc1cccnc1Cl)c1ccco1	GAA850 FXN act 7.8 | GAA30 counter 64 | FXN GAA850 conf 20
CC1S/C(=N/N=C2CCCCC2)NC1=O (stereo unspecified)	none
CN(C)/C=C/C(=O)c1ccc(Oc2ccccc2)cc1	GAA850 FXN act 7.8 | GAA30 counter 103 | FXN GAA850 conf 33
